# Hits are enriched below; roughly 4.7% of the tested compounds scored in any of these assays.
# FH mod: Identification of activators of human fumarate hydratase by quantitative high-throughput screening | Potency, µM (series often up to 79.9 µM), for inactives: at the top dose activity change, negative = inhibition, most hits filed as inhibitors | Fumarate hydratase, mitochondrial (Homo sapiens), P07954 | hit rate 0.22% among 54,000 | AID 1347055, 2019 | FH coupled MDH/diaphorase resazurin fluorescence, 15 min; note: potency is the fitted concentration of half-maximal effect; % is set by controls: 0 for no effect and ±100 for the full control effect; the screen sought activators but most active calls are inhibition curves; nearly all actives have a fitted effect of over 45% in size
# HTT-AS promoter: activates huntingtin-antisense promoter activity; HEK293 HTT-AS promoter firefly luciferase reporter, 24 h; response scale: percent change from vehicle, -100% = no light; Potency, µM (titrated, usually from 57.5 µM), inactives show at the top dose activity change, positive = activation, actives largely listed as activators; AID 1508624; hit rate 0.24% among 48,000; note: potency is the fitted concentration of half-maximal effect; nearly all actives have a fitted effect of over 55% in size
#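 Quantitative HTS used concentration series of up to 57.5 uM final on HEK293 luciferase reporter cells, 24 h at 37 degrees C. Readout was Dual-Glo firefly luminescence.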
# NTMT1 inhibitor: blocks human N-terminal methyltransferase 1 activity. Q9BV86. NTMT1 MTase-Glo SAH luminescence, purified enzyme. Potency, µM (series often up to 114 µM), for inactives: at the top dose activity change, negative = inhibition, actives largely listed as inhibitors. hit rate 2.5% among 59,000. AID 1645870;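 note: potency is the fitted concentration of half-maximal effect; plate controls were DMSO vehicle for no effect and no enzyme for full effect; nearly all actives have a fitted effect of over 65% in size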
# Target sequence (Q9BV86 whole entry, looked up): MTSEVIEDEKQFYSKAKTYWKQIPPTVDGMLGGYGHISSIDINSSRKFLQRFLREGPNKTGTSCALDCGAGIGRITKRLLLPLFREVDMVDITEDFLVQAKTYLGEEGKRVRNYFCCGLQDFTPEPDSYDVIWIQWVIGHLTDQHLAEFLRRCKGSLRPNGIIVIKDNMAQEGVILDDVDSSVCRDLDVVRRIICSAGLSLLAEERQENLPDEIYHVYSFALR
# HTT prom inh: inhibitors of huntingtin promoter activity. Potency, µM (top dose mostly 57.5 µM), for inactives: at the highest dose activity change, negative = inhibition, usual class: inhibitors. hit rate 0.93% among 48,000. HEK293 HTT promoter firefly luciferase reporter, 24 h; note: potency is the fitted concentration of half-maximal effect; nearly all actives have a fitted effect of over 50% in size
#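 HEK293 cells carrying firefly luciferase reporters were seeded at 2,500 per well in Opti-MEM and cultured for 24 h. They were then treated with compounds at up to 57.5 uM final for 24 h at 37 degrees C before Dual-Glo luminescence readout.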
# GPR32 ag: GPR32 (DRV1) agonism, beta-arrestin recruitment | hit rate 2.5% among 48,000 | activation, % at 76.9 µM | CHO-K1 GPR32 beta-arrestin PathHunter luminescence, 90 min; zero percent set by DMSO-only wells | O75388;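 active = activation of at least 60% and not above a set upper limit, about 1 call in 100 departs from these limits; inconclusive = activation of 40% to 60%, or above that upper limit; inactive = activation under 40%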; note: 0% is about no effect
#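 PathHunter enzyme-fragment complementation, CHO-K1 GPR32 stable line; 2,500 cells/well, overnight attach; cpd 90 min 37 °C 5% CO2; detection reagent 1 h RT; chemiluminescence. DMSO = EC0.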
# Numbers without * were called inactive; ? = inconclusive; . = no result given; ! = not active in a repeat; [ ] = remark or other dose. Unless noted, calls come from the whole dose curve; as a rule, active = well fitted curve in the direction sought with a large enough effect; inconclusive = small, poorly fitted or top-dose-only effect, or another doubt; inactive = no such curve, though single readings can be large; an effect the other way counts as inactive or inconclusive.
SMILES,FH mod,HTT-AS promoter,NTMT1 inhibitor,HTT prom inh,GPR32 ag
Cc1cc(C)cc(NS(=O)(=O)c2ccc3[nH]cc(C(=O)NC4CCCCC4)c(=O)c3c2)c1,?,-44%,-15%,-30%,110*
CN(C)c1ccc(Nc2nc3ccccc3n3nnnc23)cc1,-25%,-17%,?,-20%,-15
Cc1cccn2c(=O)c3cc(C(=O)NC(C)(C)C)n(C)c3nc12,-21%,19%,?,26%,-2
O=c1cc2nc(-c3ccccc3F)nc(SCc3ccc(Br)cc3)n2[nH]1,?,-8%,-10%,-10%,108*
Cc1ccc(C(=O)NCc2ccc3c(c2)CCN3C(=O)c2ccc(C)cc2)cc1,-14%,-29%,8%,?,-31
O=C1CC(c2ccc(Cl)cc2)Sc2nc(-c3ccc(F)cc3)nn21 (centres undefined),-10%,6%,2%,-9%[11.5 µM],119*
COc1cccc(CNC(=O)CSC2=Nc3ccccc3C3=NC(C(C)C)C(=O)N23)c1 (centres undefined),3%,12%,12%,-17%,-5
CCC(C)NC(=O)Cn1c(=O)n(CC2CCC(C(=O)NC)CC2)c(=O)c2sccc21 (centres undefined),3%,-10%,9%,-11%,-8
O=C(Nc1ccc(Cl)cc1)Nc1ccc(Cl)c(C(F)(F)F)c1,-23%[53.3 µM],-67%,22%[57.5 µM],?,?
Cc1ccc(NS(=O)(=O)c2ccc3[nH]c4c(c3c2)CCCCCC4)cc1,?,-26%,?,?,102*
Cc1cc2n(n1)CCC(=O)N2Cc1ccc(C(=O)Nc2ccc(Br)c(C)c2)cc1,-29%,-14%,-2%,-18%,9
O=C(O)Cc1cccc(OCCCN(Cc2cccc(C(F)(F)F)c2Cl)CC(c2ccccc2)c2ccccc2)c1,-19%[53.3 µM],-12%,40µM*,-2%,.
CCC(=C(c1ccccc1)c1ccc(OCCN(C)C)cc1)c1ccccc1,-6%[53.3 µM],-26%,19µM*,-16%,.
C[C@@H]1O[C@@H](O[C@@H]2[C@@H](O)[C@H](O[C@@H]3[C@@H](O)[C@@H](O)[C@H](O[C@H]4[C@H](OC(=O)[C@]56CCC(C)(C)C[C@H]5C5=CCC7[C@@]8(C)C[C@H](O)[C@H](O[C@@H]9O[C@H](C(=O)O)[C@@H](O)[C@H](O)[C@H]9O)[C@@](C)(CO)C8[C@H](O)C[C@@]7(C)[C@]5(C)C[C@H]6O)O[C@@H](CO)[C@@H]4O)O[C@H]3C)OC[C@H]2O)[C@H](O)[C@H](O)[C@H]1O (some centres undefined),1%[13.5 µM],.,11%[6.45 µM],.,.
CCOC(=O)C1CCN(c2cc3c(cc2NC(=O)c2ccc(Cl)cc2)n(C)c(=O)n3C)CC1,20µM*,-9%,-12%,-4%,4
COc1ccc(/C=C/C(=O)Nc2ccc3nc(N4CCC(C)CC4)cc(C)c3c2)cc1OC,?,-29%,7%,?,-34
CCOC(=O)c1ccccc1NC(=O)CSc1ncc(CO)n1Cc1ccc(C)cc1,.,.,.,.,74*
CC1=C(COC2OC(CO)C(O)C(O)C2O)C(C(CO)C(=O)O)CC1 (centres undefined),8%[53.3 µM],.,3%[29.8 µM],.,.
CN(CCCN1c2ccccc2CCc2ccccc21)CC(=O)c1ccc(Cl)cc1,-11%[53.3 µM],3%,32µM*,0%,109*
N#C/C(=C\c1ccc(O)c(O)c1)C(=O)NCCc1ccccc1,32µM*,.,.,.,-3
CSc1ncc(C(=O)N2CCN(c3cccc(C(F)(F)F)c3)CC2)c(C)n1,-3%,-27%,18%,-16%,35
COc1ccc(CCN2CCN(CCCc3ccccc3)CC2)cc1OC,3%,-12%,89µM*!,-2%,.
C=C1/C(=C/C=C2\CCC[C@]3(C)[C@@H]([C@@H](C)OCCC(O)(CC)CC)CC[C@@H]23)C[C@@H](O)C[C@@H]1O,-8%,.,0%[57.5 µM],.,.
CCN(C(=O)C1CCN(S(=O)(=O)c2c(C)noc2/C=C/c2ccc(C)cc2)CC1)c1cccc(C)c1,?,-7%,3%,-5%,-5
Cc1ccc(O)c([C@H](CCN(C(C)C)C(C)C)c2ccccc2)c1,0%[53.3 µM],-9%,?,-4%,-6
COc1ccccc1CNC(=O)c1ccc2nc(N3CCCCC3)sc2c1,-20%,-28%,?,?,6
CCC(=O)N1c2ccccc2CC1C(=O)NCCCN1CCN(c2ccc(F)cc2)CC1 (centres undefined),-25%,-3%,89µM*,-3%,0
Cc1ccc(Cl)cc1N1CCN(C(=O)COc2cc(=O)n(C)c3ccccc23)CC1,-33%,-37%,-2%,?,-3
CCOc1ccc(NC(=O)Cn2c(=O)n(-c3ccc(C)cc3)c(=O)c3cc(OC)c(OC)cc32)cc1,-5%,-3%,-9%,3%,2
Cc1[nH]c(/C=C2\C(=O)Nc3ccc(S(=O)(=O)N(C)c4cccc(Cl)c4)cc32)c(C)c1C(=O)N1CCN(C)CC1,-11%,.,-15%,.,.

# Compound activity deposited in PubChem BioAssay by National Center for Advancing Translational Sciences (NCATS).
